Common to all, as to experiment: DAPPL (digital affinity profiling via proximity ligation, sequencing); 10 mM Tris-HCl pH 7.5, 50 mM NaCl, 1 mM DTT, 4% glycerol, room temperature, 30 min; GST-TFs on glutathione beads, 16-mer random dsDNA library, 0.1% formaldehyde crosslink after washing; high values mean tight binding
Common to all, as to conditions: protein: recombinant; tags: N-terminal GST; dsDNA, one strand shown

One experiment has as its target T1, ERF (Homo sapiens, UniProt P50548 1-548).
T1 sequence: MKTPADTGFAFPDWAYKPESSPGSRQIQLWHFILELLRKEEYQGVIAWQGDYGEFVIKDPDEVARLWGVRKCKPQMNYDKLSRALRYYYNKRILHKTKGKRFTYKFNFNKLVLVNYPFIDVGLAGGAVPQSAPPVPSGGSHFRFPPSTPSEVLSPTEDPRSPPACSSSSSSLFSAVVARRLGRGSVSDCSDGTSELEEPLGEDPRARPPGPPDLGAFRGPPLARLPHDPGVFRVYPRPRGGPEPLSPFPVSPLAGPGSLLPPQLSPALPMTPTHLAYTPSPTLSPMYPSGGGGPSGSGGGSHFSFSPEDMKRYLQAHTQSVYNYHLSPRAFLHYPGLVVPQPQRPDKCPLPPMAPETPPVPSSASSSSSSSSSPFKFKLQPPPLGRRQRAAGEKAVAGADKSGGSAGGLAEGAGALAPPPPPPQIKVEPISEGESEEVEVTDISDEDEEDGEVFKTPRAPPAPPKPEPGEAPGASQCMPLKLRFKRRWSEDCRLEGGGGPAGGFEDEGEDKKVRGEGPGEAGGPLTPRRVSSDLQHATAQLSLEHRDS
The method, boiled down:
(§1)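 Binding signal is given per hexamer as its read frequency for a factor divided by its frequency in the tag-only sample. GST-fused human transcription factors were expressed in yeast, captured on glutathione beads, barcoded with DNA and pooled with that sample, then incubated with 200 nmole of a 16-mer random double-stranded DNA library in Tris/NaCl/DTT/glycerol buffer for 30 min at room temperature. The pools were then washed, crosslinked, proximity-ligated, amplified by PCR and sequenced on an Illumina NextSeq500.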

For another experiment, the target named is T2, ETV3L (Homo sapiens, UniProt Q6ZN32 1-361).
T2 sequence: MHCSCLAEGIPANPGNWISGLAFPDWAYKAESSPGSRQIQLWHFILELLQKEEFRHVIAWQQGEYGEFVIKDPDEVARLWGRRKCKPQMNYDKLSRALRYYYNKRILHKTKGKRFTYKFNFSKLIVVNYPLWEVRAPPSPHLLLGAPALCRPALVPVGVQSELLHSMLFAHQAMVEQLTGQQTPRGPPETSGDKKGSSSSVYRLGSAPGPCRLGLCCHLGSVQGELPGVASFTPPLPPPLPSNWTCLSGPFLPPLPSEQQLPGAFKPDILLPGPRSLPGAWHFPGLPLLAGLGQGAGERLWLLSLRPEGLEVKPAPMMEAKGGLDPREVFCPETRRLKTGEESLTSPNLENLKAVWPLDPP
The method, boiled down:
as §1

The next experiment deals with T3, ETS2 (Homo sapiens, UniProt P15036 1-469).
T3 sequence: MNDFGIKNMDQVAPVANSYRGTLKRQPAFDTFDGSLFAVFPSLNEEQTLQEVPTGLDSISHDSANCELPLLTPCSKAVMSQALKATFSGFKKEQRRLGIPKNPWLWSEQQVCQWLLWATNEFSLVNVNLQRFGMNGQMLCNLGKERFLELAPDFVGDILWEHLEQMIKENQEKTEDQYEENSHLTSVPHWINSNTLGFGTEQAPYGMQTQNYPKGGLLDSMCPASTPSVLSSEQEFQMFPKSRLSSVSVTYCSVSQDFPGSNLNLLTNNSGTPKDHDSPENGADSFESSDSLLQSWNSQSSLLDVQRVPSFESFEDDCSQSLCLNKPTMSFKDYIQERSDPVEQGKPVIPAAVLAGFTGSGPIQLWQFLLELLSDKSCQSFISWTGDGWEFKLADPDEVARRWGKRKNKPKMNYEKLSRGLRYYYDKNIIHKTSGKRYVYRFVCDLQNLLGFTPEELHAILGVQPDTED
The method, boiled down: as §1

A further experiment has as its target T4, SPDEF (Homo sapiens, UniProt O95238 1-335).
T4 sequence: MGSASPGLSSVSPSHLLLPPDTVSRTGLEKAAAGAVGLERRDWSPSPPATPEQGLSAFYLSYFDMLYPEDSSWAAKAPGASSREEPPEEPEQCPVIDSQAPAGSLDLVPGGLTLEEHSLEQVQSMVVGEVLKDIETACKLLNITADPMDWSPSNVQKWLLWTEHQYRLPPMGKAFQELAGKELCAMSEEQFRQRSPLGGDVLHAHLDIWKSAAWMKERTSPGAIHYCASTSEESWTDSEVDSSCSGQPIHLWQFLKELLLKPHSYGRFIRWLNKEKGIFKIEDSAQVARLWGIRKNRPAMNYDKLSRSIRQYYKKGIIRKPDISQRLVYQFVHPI
Summed up: as §1

Another experiment concerns the target T5, ETV7 (Homo sapiens, UniProt Q9Y603 1-341).
T5 sequence: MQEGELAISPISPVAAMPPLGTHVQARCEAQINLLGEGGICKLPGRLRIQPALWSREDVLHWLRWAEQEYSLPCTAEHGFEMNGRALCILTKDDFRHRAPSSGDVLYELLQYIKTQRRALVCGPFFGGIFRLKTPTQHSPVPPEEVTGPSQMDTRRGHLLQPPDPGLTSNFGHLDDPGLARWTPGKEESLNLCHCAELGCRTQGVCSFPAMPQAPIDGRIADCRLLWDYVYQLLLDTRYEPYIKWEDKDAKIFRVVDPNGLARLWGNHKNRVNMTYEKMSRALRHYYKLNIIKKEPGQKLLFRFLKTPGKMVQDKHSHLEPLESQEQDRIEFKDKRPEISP
Summed up: as §1

The target in a further experiment is T6, ELF5 (Homo sapiens, UniProt Q9UKW6-2 1-255).
T6 sequence: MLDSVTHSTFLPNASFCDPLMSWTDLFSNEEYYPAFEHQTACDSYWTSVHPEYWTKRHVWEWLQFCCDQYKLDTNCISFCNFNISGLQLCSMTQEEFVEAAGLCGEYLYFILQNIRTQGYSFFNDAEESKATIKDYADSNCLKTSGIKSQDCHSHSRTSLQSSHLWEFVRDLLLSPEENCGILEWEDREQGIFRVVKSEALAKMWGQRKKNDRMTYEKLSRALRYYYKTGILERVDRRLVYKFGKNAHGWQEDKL
Summed up:
as §1

The target of a further experiment is T7, ETV3 (Homo sapiens, UniProt P41162-2 1-143).
T7 sequence: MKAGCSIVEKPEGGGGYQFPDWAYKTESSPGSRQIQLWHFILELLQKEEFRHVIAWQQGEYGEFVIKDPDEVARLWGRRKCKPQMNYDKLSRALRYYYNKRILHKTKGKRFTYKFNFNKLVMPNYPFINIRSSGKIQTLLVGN
The method, boiled down:
as §1

In a further experiment the target is ETV6 (Homo sapiens, UniProt P41212 1-452). The method, boiled down:
as §1

ETV6, sequence (P41212 whole entry): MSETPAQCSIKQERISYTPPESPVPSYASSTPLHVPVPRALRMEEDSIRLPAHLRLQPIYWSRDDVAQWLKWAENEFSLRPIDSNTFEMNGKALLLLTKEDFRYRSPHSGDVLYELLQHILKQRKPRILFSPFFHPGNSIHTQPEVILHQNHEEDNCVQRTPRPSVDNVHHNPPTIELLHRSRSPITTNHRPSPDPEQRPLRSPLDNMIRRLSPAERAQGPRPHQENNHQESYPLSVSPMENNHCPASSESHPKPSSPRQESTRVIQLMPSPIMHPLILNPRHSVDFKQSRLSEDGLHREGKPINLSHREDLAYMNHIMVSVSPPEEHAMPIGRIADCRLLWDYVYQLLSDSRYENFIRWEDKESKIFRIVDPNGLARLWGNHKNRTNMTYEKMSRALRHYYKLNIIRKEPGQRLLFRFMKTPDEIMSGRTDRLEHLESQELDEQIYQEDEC

For TAATTT, the binding signal with ERF is 1.43 fold enrichment (6-mer frequency, TF over GST control); with ETV3L, 1.48 fold enrichment (6-mer frequency, TF over GST control); with ETS2, 1.41 fold enrichment (6-mer frequency, TF over GST control); with SPDEF, 1.32 fold enrichment (6-mer frequency, TF over GST control); with ETV7, 1.37 fold enrichment (6-mer frequency, TF over GST control); with ELF5, 1.46 fold enrichment (6-mer frequency, TF over GST control). Besides, the binding signal with ETV3 is 1.24 fold enrichment (6-mer frequency, TF over GST control); with ETV6, 1.39 fold enrichment (6-mer frequency, TF over GST control).
On to TATCGA, for which the binding signal is 1.38 fold enrichment (6-mer frequency, TF over GST control) in the experiment with ERF; 1.41 fold enrichment (6-mer frequency, TF over GST control) with ETV3L; 1.44 fold enrichment (6-mer frequency, TF over GST control) with ETS2; 1.34 fold enrichment (6-mer frequency, TF over GST control) with SPDEF; 1.32 fold enrichment (6-mer frequency, TF over GST control) with ETV7; 1.18 fold enrichment (6-mer frequency, TF over GST control) with ELF5. Also, the binding signal was 1.25 fold enrichment (6-mer frequency, TF over GST control) in the experiment with ETV3 and 1.35 fold enrichment (6-mer frequency, TF over GST control) with ETV6.
GCGACT: the binding signal with ERF is 1.43 fold enrichment (6-mer frequency, TF over GST control); with ETV3L it was 1.17 fold enrichment (6-mer frequency, TF over GST control); with ETS2, 1.15 fold enrichment (6-mer frequency, TF over GST control); with SPDEF, 1.13 fold enrichment (6-mer frequency, TF over GST control); in the experiment with ETV7 it was 1.14 fold enrichment (6-mer frequency, TF over GST control); in the experiment with ELF5 it was 1.3 fold enrichment (6-mer frequency, TF over GST control). Also, the binding signal is 1.14 fold enrichment (6-mer frequency, TF over GST control) with ETV3 and 1.16 fold enrichment (6-mer frequency, TF over GST control) in the experiment with ETV6.
On to GTATCT, for which the binding signal is 1.16 fold enrichment (6-mer frequency, TF over GST control) with ERF; 1.16 fold enrichment (6-mer frequency, TF over GST control) with ETV3L; 1.05 fold enrichment (6-mer frequency, TF over GST control) in the experiment with ETS2; 1.14 fold enrichment (6-mer frequency, TF over GST control) in the experiment with SPDEF; 1.14 fold enrichment (6-mer frequency, TF over GST control) in the experiment with ETV7; 1.18 fold enrichment (6-mer frequency, TF over GST control) in the experiment with ELF5. The binding signal with ETV3 was 1.13 fold enrichment (6-mer frequency, TF over GST control); in the experiment with ETV6 it was 1.19 fold enrichment (6-mer frequency, TF over GST control).
As for TGCTTC, the binding signal is 1.81 fold enrichment (6-mer frequency, TF over GST control) with ERF; 2.16 fold enrichment (6-mer frequency, TF over GST control) in the experiment with ETV3L; 2.06 fold enrichment (6-mer frequency, TF over GST control) with ETS2; 2.39 fold enrichment (6-mer frequency, TF over GST control) with SPDEF; 2.13 fold enrichment (6-mer frequency, TF over GST control) in the experiment with ETV7; 2.66 fold enrichment (6-mer frequency, TF over GST control) with ELF5. Also, the binding signal was 2.21 fold enrichment (6-mer frequency, TF over GST control) with ETV3 and 2.45 fold enrichment (6-mer frequency, TF over GST control) in the experiment with ETV6.
TCCTGT: the binding signal with ERF was 1.6 fold enrichment (6-mer frequency, TF over GST control); with ETV3L, 1.88 fold enrichment (6-mer frequency, TF over GST control); with ETS2, 1.84 fold enrichment (6-mer frequency, TF over GST control); in the experiment with SPDEF, 2.32 fold enrichment (6-mer frequency, TF over GST control); with ETV7, 1.89 fold enrichment (6-mer frequency, TF over GST control); in the experiment with ELF5 it was 2.35 fold enrichment (6-mer frequency, TF over GST control). Besides, the binding signal was 1.89 fold enrichment (6-mer frequency, TF over GST control) with ETV3 and 1.84 fold enrichment (6-mer frequency, TF over GST control) with ETV6.
Turning to CTGCGA, the binding signal in the experiment with ERF is 1.22 fold enrichment (6-mer frequency, TF over GST control); in the experiment with ETV3L, 1.4 fold enrichment (6-mer frequency, TF over GST control); with ETS2, 1.29 fold enrichment (6-mer frequency, TF over GST control); with SPDEF, 1.37 fold enrichment (6-mer frequency, TF over GST control); in the experiment with ETV7 it was 1.26 fold enrichment (6-mer frequency, TF over GST control); with ELF5 it was 1.28 fold enrichment (6-mer frequency, TF over GST control). Further, the binding signal in the experiment with ETV3 was 1.32 fold enrichment (6-mer frequency, TF over GST control); with ETV6 it was 1.29 fold enrichment (6-mer frequency, TF over GST control).
As for TGCGAT, the binding signal is 1.24 fold enrichment (6-mer frequency, TF over GST control) with ERF; 1.27 fold enrichment (6-mer frequency, TF over GST control) with ETV3L; 1.14 fold enrichment (6-mer frequency, TF over GST control) with ETS2; 1.15 fold enrichment (6-mer frequency, TF over GST control) in the experiment with SPDEF; 1.23 fold enrichment (6-mer frequency, TF over GST control) in the experiment with ETV7; 1.11 fold enrichment (6-mer frequency, TF over GST control) with ELF5. In addition, the binding signal in the experiment with ETV3 is 1.23 fold enrichment (6-mer frequency, TF over GST control); in the experiment with ETV6 it was 1.16 fold enrichment (6-mer frequency, TF over GST control).
For the sequence TACTCC, the binding signal is 1.34 fold enrichment (6-mer frequency, TF over GST control) in the experiment with ERF; 1.26 fold enrichment (6-mer frequency, TF over GST control) with ETV3L; 1.37 fold enrichment (6-mer frequency, TF over GST control) in the experiment with ETS2; 1.29 fold enrichment (6-mer frequency, TF over GST control) with SPDEF; 1.21 fold enrichment (6-mer frequency, TF over GST control) in the experiment with ETV7; 1.15 fold enrichment (6-mer frequency, TF over GST control) with ELF5. The binding signal was 1.33 fold enrichment (6-mer frequency, TF over GST control) with ETV3 and 1.23 fold enrichment (6-mer frequency, TF over GST control) with ETV6.

(Values after paper PMC7862700, “An all-to-all approach to the identification of sequence-specific readers for epigenetic DNA modifications on cytosine”.)
